Screening data (PubChem)
FBPA coupling cs – coupling enzyme interference in Giardia aldolase counter-screen. activity change, negative = inhibition, % at 58.2 µM, hits read low. 0.67% of 290,000 active. coupling enzyme system counterscreen, AmpLite Red fluorescence; in the data active = activity change below about -30%
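Compounds tested against the coupling enzymes alone at 57.5 uM final; readout was AmpLite Red fluorescence (525/598 nm) after 20 min at RT.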
KDM4E inh – blocks human JMJD2E demethylase activity. B2RXH2. JMJD2E catalytic domain, FDH-coupled NADH fluorescence (FDH is formaldehyde dehydrogenase). Potency, µM (highest dose often 57.1 µM), for the others: top-dose activity change, negative = inhibition, actives largely listed as inhibitors. 1.6% of 230,000 active. AID 2147;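 also: potency is read from the fitted curve at half-maximal effect; 0% = wells with enzyme and -100% = buffer wells without enzyme; nearly all actives have a fitted effect of over 50% in size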
Target sequence (B2RXH2 1-337 limits assumed): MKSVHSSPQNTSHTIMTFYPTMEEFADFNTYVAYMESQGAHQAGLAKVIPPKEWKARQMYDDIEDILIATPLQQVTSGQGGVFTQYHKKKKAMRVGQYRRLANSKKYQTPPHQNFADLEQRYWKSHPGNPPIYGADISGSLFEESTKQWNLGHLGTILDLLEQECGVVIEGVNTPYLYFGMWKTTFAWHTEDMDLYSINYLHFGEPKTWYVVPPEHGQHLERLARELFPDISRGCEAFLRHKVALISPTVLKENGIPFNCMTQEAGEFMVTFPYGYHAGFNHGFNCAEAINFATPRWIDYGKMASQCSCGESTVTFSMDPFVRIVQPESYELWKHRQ
RGS12 GoLoco inh – inhibitors of human Gai1-RGS12 GoLoco interaction (red fluorophore); P63096; Gai1:RGS12 GoLoco peptide FP, rhodamine, 10 min; Potency, µM (doses to about 61.6 µM), inactives show at the highest dose activity, negative = inhibition, most hits filed as inhibitors; 0.44% of 230,000 active; AID 880; active = well fitted inhibition curve with a large enough effect, not every such curve was filed as active; inactive = no such curve, though single readings can be large or run the other way; also: potency is read from the fitted curve at half-maximal effect; nearly all actives have a fitted effect of over 30% in size
Target sequence (P63096 whole entry, looked up): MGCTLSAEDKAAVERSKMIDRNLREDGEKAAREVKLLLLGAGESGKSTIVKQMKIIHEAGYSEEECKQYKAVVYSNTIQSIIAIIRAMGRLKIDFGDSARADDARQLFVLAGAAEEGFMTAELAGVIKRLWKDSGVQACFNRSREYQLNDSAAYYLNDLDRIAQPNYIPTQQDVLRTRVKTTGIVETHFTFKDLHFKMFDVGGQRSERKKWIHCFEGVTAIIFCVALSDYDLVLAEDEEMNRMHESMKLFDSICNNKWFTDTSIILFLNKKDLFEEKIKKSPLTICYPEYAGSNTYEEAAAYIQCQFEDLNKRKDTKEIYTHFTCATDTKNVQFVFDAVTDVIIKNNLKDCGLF
NPSR antag – antagonists of human neuropeptide S receptor cAMP signaling; Q6W5P4; CHO-NPSR cells, cAMP TR-FRET, antagonist mode; Potency, µM (titrated, usually from 38.3 µM), for the others: top-dose activity change, negative = inhibition, actives largely listed as inhibitors; 1% of 220,000 active; AID 1461; active = well fitted curve in the direction sought with a large enough effect; inconclusive = small, poorly fitted or top-dose-only effect, or another doubt; inactive = no such curve, though single readings can be large; an effect the other way counts as inactive or inconclusive; also: potency is read from the fitted curve at half-maximal effect; nearly all actives have a fitted effect of over 50% in size
Sfp inh – Sfp phosphopantetheinyl transferase inhibition; Biochemical Sfp PPTase activity, qHTS; Potency, µM, inactives show largest response in the series, negative = inhibition, most hits filed as inhibitors; 3.5% of 310,000 active; active = well fitted curve in the direction sought with a large enough effect; inconclusive = small, poorly fitted or top-dose-only effect, or another doubt; inactive = no such curve, though single readings can be large; an effect the other way counts as inactive or inconclusive;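 also: the enzyme is Sfp with the accession as filed and its product quenches rhodamine fluorescence; potency is read from the fitted curve at half-maximal effect; 0% = enzyme reaction without inhibitor and -100% = no enzyme wells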
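Step 1, compound plus 15 nM Sfp-PPTase, 15 min, room temperature. Step 2, add rhodamine-CoA (5 uM) and BHQ-2-YbbR (12.5 uM). Step 3, read 525/598 nm fluorescence at 0 and 30 min.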
ALDH1A1 inh – blocks purified human ALDH1A1 activity. Potency, µM (highest dose often 75.3 µM), inactives show at the highest dose activity, negative = inhibition, hits mostly inhibitors. 7.3% of 220,000 active. Purified ALDH1A1, NADH fluorescence, propionaldehyde substrate;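 also: potency is read from the fitted curve at half-maximal effect; plate controls were no enzyme wells and a reference inhibitor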
Starred values were filed as active, the others as inactive; ? = inconclusive; . = not tested or not shown; ! = a repeat was not active; [ ] = dose if it differs, or a comment. A selection: hits, their analogues and other compounds. The true share with any hit is near 8.5%. Unless noted, calls follow the shape of the dose curve; as a rule, active = well fitted inhibition curve with a large enough effect (not every such curve was filed as active); inconclusive = small, poorly fitted or top-dose-only effect, or another doubt; inactive = no such curve, though single readings can be large or run the other way. Unless noted, % is scaled to controls: 0 for no effect and ±100 for the full control effect.

SMILES | FBPA coupling cs | KDM4E inh | RGS12 GoLoco inh | NPSR antag | Sfp inh | ALDH1A1 inh
COc1ccc(Cc2nnc(SCC(=O)Nc3ccc(N4CCOCC4)cc3)o2)cc1 | -1 | . | . | . | 10% | .
CC(Cc1ccccc1)NC(=O)CCCN1C(=O)c2ccccc2C1=O (stereo unspecified) | -3 | . | . | . | 10% | .
NC(=S)NN=C(Cc1ccccc1)Cc1ccccc1 | -3 | -4% | 12% | -33% | 5% | ?
CSCC[C@H](N)C(=O)N[C@@H](C)C(=O)NCC(=O)N[C@@H](CCCN=C(N)N)C(=O)N[C@@H](CO)C(=O)NCC(=O)N[C@@H](CC(=O)O)C(=O)N[C@@H](CO)C(=O)N[C@@H](CC(=O)O)C(=O)N[C@@H](CCC(=O)O)C(=O)N[C@@H](CC(=O)O)C(=O)N[C@@H](CC(C)C)C(=O)N[C@@H](CC(C)C)C(=O)N[C@@H](CCCCN)C(=O)N[C@@H](C)C(=O)N[C@H](C(=O)O)C(C)C | 2 | . | . | . | -1% | .
O=C(/C=C/c1ccc2c(c1)OCCCO2)c1ccc2ccccc2c1O | -5 | ? | 17% | -15% | 40µM* | -2%
CCCc1cc(=O)[nH]c(SCC(=O)Nc2ccc([N+](=O)[O-])cc2C#N)n1 | 3 | 6% | -1% | 14% | 11% | ?
Cc1ccc(S(=O)(=O)Cn2nnnc2C(C(C)C)N2CCc3ccccc3C2)cc1 (stereo unspecified) | -6 | ? | -2% | 8%[7.67 µM] | -29% | 10µM*
COC(=O)Cc1[nH]n(-c2nc3ccccc3s2)c(=O)c1C(C)=O | 4 | ? | 19% | -4%[46.1 µM] | 79µM* | ?
COC(=O)c1cc(NC(=O)c2c(F)c(F)c(F)c(F)c2F)cc(C(=O)OC)c1 | -1 | -18% | 7% | -14% | -3% | -11%
CCN(CC)CCOC(=O)C1(c2ccccc2)CCOCC1 | -1 | 5% | 12% | 5%[7.67 µM] | 6% | 16%
O=S(=O)(c1cc(Cl)ccc1Cl)N1CCN(c2ccccn2)CC1 | 0 | . | . | . | -5% | .
COc1ccc(OCc2cc(C(=O)NCc3cccc(C)n3)no2)c(Cl)c1 | . | . | . | . | 13% | .
COc1ccc(CCN2C(=O)c3cccc4c(C(=O)N5CCCCC5)ccc(c34)C2=O)cc1OC | -1 | 6% | 8% | -19% | -18% | 10µM*
CC1CCC/C(=C\Nc2ccc3c(c2)OCO3)C1=O (stereo unspecified) | -10 | ? | 15% | -9%[46.1 µM] | ? | 13µM*
COc1ccc(NC(=O)c2cccc(C(=O)Nc3ccc(OC)cc3)n2)cc1 | 3 | ? | -2% | 11% | ? | -1%
CC1CCCC(C)N1/N=C/c1ccc(O)c(O)c1 (stereo unspecified) | -4 | . | . | . | 45µM* | .
CCOC(=O)CNC(=O)N1CCCC(CCC(=O)NCc2ccc(F)c(F)c2)C1 (stereo unspecified) | 1 | -9% | -13% | -4% | 9% | 32µM*
Cc1ccc(S(=O)(=O)c2nc(-c3ccccc3F)oc2N2CC(C)OC(C)C2)cc1 (stereo unspecified) | -2 | . | . | . | ? | .
O=C(OCn1ncc(Br)c(Br)c1=O)c1ccccc1Cl | 5 | 4% | -16% | 2.5µM* | -16% | 0.4µM*
CN1C(=O)/C(=C2\SC(=S)N(CC3CCCO3)C2=O)c2ccccc21 (stereo unspecified) | 0 | 6% | -8% | 3%[46.1 µM] | 19% | ?
COc1ccc(C(=O)NCCCN=C2NS(=O)(=O)c3ccccc32)cc1 | 2 | . | . | . | 16% | .
COc1ccc(Cl)cc1NC(=O)CSc1nnc(-c2ccco2)o1 | . | . | . | . | 2% | .
COc1ccc(C2(c3ccc(OC)cc3)NC(=O)N(CC(=O)Nc3cc(C)ccc3OC)C2=O)cc1 | . | . | . | . | 20% | .
OCC1(CCc2ccccc2)CCCN(CCCc2ccccc2)C1 (stereo unspecified) | 1 | . | . | . | 6% | .
COc1ccc(OCC(O)CNC2CCCC2)cc1 (stereo unspecified) | 2 | . | . | . | 14% | .
SMILES | FBPA coupling cs | KDM4E inh | RGS12 GoLoco inh | NPSR antag | Sfp inh | ALDH1A1 inh
COc1ccc(CCNC(=O)CSc2nc3ccsc3c(=O)n2CC2CCC(C(=O)O)CC2)cc1OC (stereo unspecified) | 6 | . | . | . | 7% | .
Cn1c2c(c3ccccc31)CCN1CCC[C@]21c1ccccc1 | 0 | . | . | . | -9% | .
CCOc1ccc2c(c1)c1nnc(SCC(=O)NC3CC3)nc1n2C | -1 | . | . | . | 21% | .
O=C(N/N=C\c1ccco1)Nc1cccc(Cl)c1 | -5 | 2% | 6% | -21% | -29% | 28µM*
COc1cccc(CN2CC(C(=O)NCc3cnn(C)c3)CCC2=O)c1 (stereo unspecified) | . | . | . | . | 17% | .
COc1ccc(-c2nc(N3CCCCCC3)sc2C(=O)c2ccccc2)cc1 | 2 | 6% | 12% | 5µM* | -5% | ?
O=C1NCN(c2ccccc2)C12CCN(c1nnnn1-c1ccccc1)CC2 | -6 | -1% | -2% | -18%[46.1 µM] | -3% | 22µM*
CCOC(=O)C1=C(c2ccccc2)N=C2SCC(=O)N2C1c1ccc2c(c1)OCO2 (stereo unspecified) | -6 | -3% | -4% | -22%[46.1 µM] | -5% | 13µM*
CCCCCC(O)c1ccc([C@H]2CCC(=O)[C@@H]2CCCCCCC(=O)O)cc1 (stereo partly specified) | 6 | . | . | . | 3% | .
COc1cc(N2CCCC2)c(OC)cc1/C=c1/sc2nc3ccccc3n2c1=O | -8 | 0% | 301% | -2%[46.1 µM] | -11% | 16µM*
COc1ccc(C2CC(=O)Oc3c(C(CCN4CCCCC4)c4ccc(N(C)C)cc4)c(OC)cc(OC)c32)cc1 (stereo unspecified) | 2 | -4% | 0% | -30% | -10% | .
Cc1cc(C(=O)CCl)c(C)n1-c1ccon1 | 0 | -5% | 10% | -18% | 12% | 0.63µM*
N/C(Cc1cccc2ccccc12)=N\OC(=O)Cc1cccs1 | -40* | 4% | 66% | 1% | 13% | ?
NNC(=O)c1ccc([N+](=O)[O-])c(CS(=O)(=O)c2ccc(Cl)cc2)c1 | 3 | 28% | 6% | -14%[46.1 µM] | -6% | 11µM*
O=C(NNC(=S)Nc1ccccc1)C1CC1 | . | 9% | -5% | -2%[46.1 µM] | -8% | 4%
CSc1nc2sc3c(c2c(=O)n1C)CCC(C)C3 (stereo unspecified) | 7 | -14% | 7% | -16%[46.1 µM] | 2% | 25µM*
O=C(C1=C[C@@H](C2CCCCC2)C[C@@H](OCCCCO)O1)N1CCN(Cc2ccccc2)CC1 | 0 | -4% | -2% | 17% | -17% | 16µM*
Cc1cc(=O)oc2c(CN3CCC(C)CC3)c(O)c(Cl)cc12 | 1 | ? | 22µM* | 3%[46.1 µM] | -4% | ?
COc1cccc(-c2cncnc2NCc2cccc(C)c2)c1 | -3 | . | -2% | . | -12% | ?
N[C@@H](Cc1c[nH]c2ccc(O)cc12)C(=O)O | . | ? | -5% | ? | -26% | 28µM*!
